Measurements taken from PubChem BioAssay AID504423 (Broad Institute, 2011).
In all, about 340,000 compounds went through this assay and about 260 (0.076%) were called active. For the sample, actives were picked, then their nearest neighbours and some compounds at random. Unmarked numbers belong to inactive results.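 How the source made its calls: active means highest replicate inhibition at or above 60% at 9 µM, even if other replicates fall short; inactive means all replicates below 60% inhibition.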

tested on: Kaposi's sarcoma herpesvirus LANA C-terminal domain (residues 932-1162) DNA binding; assay: inhibitors of KSHV C-LANA binding to DNA, primary screen, biochemical, fluorescence polarization, FAM-LBS DNA, MBP-C-LANA, single point (AID 504423); details: at 9 µM, hits give high values;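 further: 0% = neutral control wells and 100% = 4 µM acridine orange control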

Compared with `NC(N)=NCCCc1cn(CC(=O)N2CCNCC2)nn1`, `CCCn1c(N)c(C(=O)CSc2nnc3n2CCCCC3)c(=O)[nH]c1=O` is lower in inhibition: -0.256% for the first, -2.38% for the second.

First: O=C(Cc1ccc(S(=O)(=O)N2CCOCC2)s1)Nc1ccc(Br)c(C(F)(F)F)c1
Second: CCN(Cc1ccccc1)C(=O)Cc1ccc(OC)c(S(=O)(=O)N2CCOCC2)c1
The inhibition of the first is higher: -0.373% for the first, -0.86% for the second.

Compared with `COC(=O)c1ccc([C@@H](O)[C@H](C)C(=O)CC(=O)OC(C)(C)C)cc1`, `COc1ccc(NC(=O)C(CC(C)C)NS(=O)(=O)c2ccc3c(c2)CCN3C(C)=O)cc1OC` (stereo unspecified) is lower in inhibition: 2.15% for the first, 1.56% for the second.

First: Cc1cc(NC(=O)/C=C/C(=O)N(c2ccccc2C)C(C(=O)NC2CCCC2)c2ccc(F)cc2)no1 (stereo unspecified)
Second: Cc1nc2ccc(NC(=O)N3CCC(c4ccccc4)C3)cc2nc1C (stereo unspecified)
The inhibition of the first is higher: 0.894% for the first, -3.95% for the second.

First: CSc1ccc(S(=O)(=O)NCC(=O)OCC(=O)NC2(C#N)CCCCC2)cc1[N+](=O)[O-]
Second: CCCN(C(=O)COC(=O)CNS(=O)(=O)c1ccc(NC(C)=O)cc1)C1CCS(=O)(=O)C1 (stereo unspecified)
The inhibition of the first is higher: -0.312% for the first, -0.76% for the second.

Compared with `COC(=O)c1cc(NC2c3ccccc3C(=O)N2c2ccc(Cl)cn2)cc(C(=O)OC)c1` (stereo unspecified), `O=C(CNCc1ccc(Cl)cc1)Nc1cccc(C(=O)O)c1` is higher in inhibition: -1.05% for the first, 0.621% for the second.

Compared with `CCOC(=O)c1cc(C(=O)Nc2ccc(S(=O)(=O)Nc3ccc(OC)cc3)cc2)nn1C`, `CCOc1ccc(NC(=O)c2cccc3c2C(=O)N(CC2CCCO2)C3)cc1` (stereo unspecified) is higher in inhibition: -1.57% for the first, -0.819% for the second.

First: CCC(Sc1nncn1C)C(=O)Nc1nnc(-c2ccc(Cl)cc2)s1 (stereo unspecified)
Second: Cc1cc(C#N)c(SCC(N)=O)nc1-c1ccc(F)cc1
The inhibition of the first is lower: -3.46% for the first, -0.398% for the second.

First: Oc1c(Cl)cc(Cl)c(Cl)c1Cc1c(O)c(Cl)cc(Cl)c1Cl
Second: Cc1cc(/C=N/NC(=O)CC2(C)OCCO2)c(C)n1-c1ccc(Cl)c(Cl)c1
The inhibition of the first is lower: -0.191% for the first, 0.73% for the second.

Compared with `CC(Oc1cccc(Cl)c1)C(=O)NC1CC(C)(C)NC(C)(C)C1` (stereo unspecified), `CC(=O)c1nnn(-c2ccc(Cl)cc2C#N)c1C` is lower in inhibition: -1.58% for the first, -3.28% for the second.

Going from `COc1cc(OC)c(NS(=O)(=O)c2cn(C)cn2)cc1Cl` to `COc1cc(/C=C/C(=O)O)cc(S(=O)(=O)Nc2ccccc2SC)c1OC`, the inhibition rises from 0.525% to 2.56%.

Compared with `OCCC1CN(Cc2ccc3nsnc3c2)CCN1C1CCCC1` (stereo unspecified), `CCC(CC)c1nnc(NC(=O)C2CCN(C(=O)c3ccco3)CC2)s1` is higher in inhibition: -1.26% for the first, 0.307% for the second.

First: O=C(CN(c1ccc2c(c1)OCCO2)S(=O)(=O)c1ccccc1)Nc1ccc2c(c1)OCO2
Second: Cc1cc(Br)ccc1SCC(=O)OCC(=O)NCc1ccc2c(c1)OCO2
The inhibition of the first is higher: -0.247% for the first, -1.13% for the second.

Compared with `CCC1C(=O)NCCN1C(=O)c1ccc2nc(Cc3ccc(OC)cc3)oc2c1` (stereo unspecified), `COc1ccc2c(c1)c1ncn(Cc3ccccn3)c(=O)c1n2C` is lower in inhibition: -0.899% for the first, -1.99% for the second.

Compared with `S=c1[nH]ccn1-c1ccc(Cl)cc1`, `C=CCNc1nc(Nc2ccc(Cl)cc2)nc(OC)n1` is higher in inhibition: -5.31% for the first, -0.456% for the second.

Going from `COc1cc(OC)cc(-c2c(-c3cccs3)c3cc(-c4ccc(OC)nc4)ccc3n2C)c1` to `COc1cccc(Cn2cnc3c([N+](=O)[O-])c(C)c(C)cc32)c1`, the inhibition falls from -0.213% to -1.77%.

First: C=CCN(Cc1nc(-c2cc(OC)c3c(c2)OCO3)oc1C)C1CCS(=O)(=O)C1 (stereo unspecified)
Second: CCCN(CC(=O)Nc1ccccc1C)C(=O)c1ccc(OCC(=O)N2CCOCC2)c(OCC)c1
The inhibition of the first is lower: -0.881% for the first, 0.13% for the second.

Going from `Cc1c(N=Nc2ccc(N(C)C)cc2)c(=O)n(-c2ccccc2)n1C` to `Cc1ccc(NC(=O)Cn2cccc2C2=NC(c3ccccc3)CO2)c(C)c1` (stereo unspecified), the inhibition rises from -5.21% to 0.882%.

Compared with `CCOC(=O)CC(NC(=O)C1c2ccccc2Oc2ccccc21)c1ccc(C)cc1` (stereo unspecified), `CCCCCNC(=O)C1c2ccccc2Oc2ccccc21` is lower in inhibition: 1.2% for the first, -0.323% for the second.

Compared with `c1ccc(-n2cccc2)c(N2CCCCC2)c1`, `c1ccc(CSc2ncnc3c2sc2nc(N4CCOCC4)c4c(c23)CCCC4)cc1` is lower in inhibition: 1.68% for the first, 0.637% for the second.

Compared with `CN1C(c2ccc(F)cc2)=CS/C1=C(/C#N)c1nnc2n1-c1ccccc1SC2`, `O=c1[nH]nc(SCCS(=O)(=O)c2ccc(F)cc2)n1-c1ccccc1C(F)(F)F` is lower in inhibition: 1.32% for the first, -0.936% for the second.

Going from `CC(C)c1ccc(C=NNc2ccc([N+](=O)[O-])cn2)cc1` to `O=C1OC(Cc2ccccc2)C(c2ccccc2)C1=O` (stereo unspecified), the inhibition rises from -4.43% to 0.23%.

First: Cc1nc(NC(=O)CCC(=O)O)sc1C(=O)N(C)C
Second: CCOC(=O)c1sc(/N=C/Nc2nc(C)c(C(=O)OCC)s2)nc1C
The inhibition of the first is lower: -0.461% for the first, -0.364% for the second.

Going from `CC(C)n1c(=S)[nH]c2cc(C(F)(F)F)ccc21` to `CC(NC(=O)CN(C)S(=O)(=O)c1ccc(F)cc1)C1CC2CCC1C2` (stereo unspecified), the inhibition falls from -0.144% to -0.793%.

Compared with `CC12CCC(C(=O)N(CCC#N)CCC#N)(CC1=O)C2(C)C` (stereo unspecified), `CCN(CC)C(=O)[C@H]1C[C@H](CC(=O)NCC23CC4CC(CC(C4)C2)C3)C(=O)N2CCc3c([nH]c4cc(CCC(=O)N(C)C)ccc34)[C@]12C` is lower in inhibition: 0.103% for the first, -1.63% for the second.

With `S=C(Nc1cccc(Br)c1)N1CCn2cccc2C1c1cccnc1` (stereo unspecified) the inhibition was 0.461%.

`CCN(CC)CCCC(C)n1c2nc(=O)[nH]c(=O)c-2nc2cc(Cl)ccc21` (stereo unspecified) was tested, and the inhibition was 167% (active).
For `CCCN(CCC)C(=O)C1c2ccccc2Oc2ccccc21`, the inhibition was 88.3% (active).
`Cc1cc(/C=N/Nc2ccc([N+](=O)[O-])cn2)c(C)n1-c1cccc(C(=O)O)c1` was tested, and the inhibition was 64.5% (active).
In the case of `COc1cccc2c1C(=O)c1c(O)c3c(c(O)c1C2=O)CC(O)(C(C)=NNC(=O)c1ccc(Cl)c(Cl)c1)CC3OC1CC(N)C(O)C(C)O1` (stereo unspecified), the inhibition is reported as 102% (active).
With `O=C1COc2c1ccc(O)c2O` the inhibition was 105% (active).
